Measurements: PubChem BioAssay (NCI)
The panel holds about 79,000 compounds, 15% with a hit somewhere; the sample as a whole holds those more often. Active and inactive are the calls of the source. No stated cut-off is given here; in the data, active means growth inhibition above about 70%; inactive means the rest.

Experiments:
[1] = NCI Yeast Anticancer Drug Screen. Data for the rad50 strain (AID 155);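 further: 0% = growth of vehicle-only cultures of the same strain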; conditions: S. cerevisiae rad50 strain growth inhibition, hits give high values
In short: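 Genetically altered yeast (DNA repair pathway); compound treatment; growth inhibition vs vehicle ctrl.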

[2] = NCI Yeast Anticancer Drug Screen. Data for the mec2-1 strain (AID 157); conditions: S. cerevisiae mec2-1 strain, hits give high values
In short: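 Test agents were screened against the mec2-1 yeast strain, with defined DNA repair or cell cycle alteration. Growth was scored as inhibition against vehicle-only controls.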

[3] = NCI Yeast Anticancer Drug Screen. Data for the sgs1 mgt1 strain (AID 161);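 further: 0% = growth of cultures given vehicle only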; conditions: S. cerevisiae sgs1 mgt1 strain, hits give high values
In short: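 Inhibition of yeast growth, normalised to vehicle-treated controls, is reported for a strain bearing genetic alterations in DNA damage repair.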

[4] = NCI Yeast Anticancer Drug Screen. Data for the cln2 rad14 strain (AID 165);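 further: 0% = growth equal to vehicle treated cultures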; conditions: S. cerevisiae cln2 rad14 strain, hits give high values
In short: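 Growth of compound-exposed yeast (cln2 rad14 genotype) measured and expressed as inhibition relative to vehicle.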

[5] = NCI Yeast Anticancer Drug Screen. Data for the bub3 strain (AID 167); conditions: S. cerevisiae bub3 mutant strain, hits give high values
In short: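 Yeast carrying a defined mutation is treated with each compound, and growth is compared with that of vehicle-exposed cells to give inhibition.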

[6] = NCI Yeast Anticancer Drug Screen. Data for the mlh1 rad18 strain (AID 175); conditions: S. cerevisiae mlh1 rad18 strain growth inhibition, hits give high values
In short: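 In this whole-cell yeast screen, a strain with altered DNA damage repair is challenged with compound, and its growth is measured against matched vehicle-treated controls.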

[7] = at 5.0 µM (retest, dose inferred, filed as 0.5)
[8] = at 50.0 µM (retest, dose inferred, filed as 5.0)

Measured: growth inhibition

CC1(C)C2CCC(C2)C1OC(=O)c1ccccc1C(=O)O (stereo not given)
active: [4]; at 50.0 µM 76.2% | [5]; at 50.0 µM 71%
inactive: [1]; [7] -7% | [1]; [8] 11% | [1]; at 50.0 µM 1.45% | [2]; [7] -2% | [2]; [8] 0% | [2]; at 50.0 µM 12.9% | [3]; [7] -5% | [3]; [8] 6% | [3]; at 50.0 µM -6.05% | [4]; [7] 10% | [4]; [8] 15% | [5]; [7] -2% | [5]; [8] 26% | [6]; [7] -21% | [6]; [8] 6% | [6]; at 50.0 µM 32.7%

CC(NNC(=S)N1CCCCCC1)c1cc2ccccc2cn1 (stereo not given)
inactive: [1]; [7] 52% | [2]; [7] 65% | [4]; at 50.0 µM 68.5% | [6]; [7] 47%
active: [1]; [8] 95% | [1]; at 50.0 µM 86.2% | [2]; [8] 97% | [2]; at 50.0 µM 78.7% | [3]; [7] 93% | [3]; [8] 96% | [3]; at 50.0 µM 86.6% | [4]; [7] 90% | [4]; [8] 91% | [5]; [7] 87% | [5]; [8] 96% | [5]; at 50.0 µM 83.5% | [6]; [8] 95% | [6]; at 50.0 µM 90.5%

CCCCCCCCCCCCCCNCC(OCC)OCC
active: [1]; [8] 98% | [1]; at 50.0 µM 90.7% | [2]; [8] 99% | [2]; at 50.0 µM 93.4% | [3]; [7] 83% | [3]; [8] 99% | [3]; at 50.0 µM 93.2% | [4]; [8] 98% | [4]; at 50.0 µM 90.5% | [5]; [7] 75% | [5]; [8] 99% | [5]; at 50.0 µM 91.5% | [6]; [7] 85% | [6]; [8] 98% | [6]; at 50.0 µM 91%
inactive: [1]; [7] 69% | [2]; [7] 62% | [4]; [7] 61%

COc1ccc(N=NN(C)C)cc1
active: [1]; at 50.0 µM 97% | [2]; at 50.0 µM 70.3% | [3]; at 50.0 µM 83.7% | [4]; at 50.0 µM 76.5% | [5]; at 50.0 µM 72% | [6]; [8] 92% | [6]; at 50.0 µM 94.6%
inactive: [1]; [7] -13% | [1]; [8] 65% | [2]; [7] 13% | [2]; [8] 28% | [3]; [7] -7% | [3]; [8] 35% | [4]; [7] -42% | [4]; [8] 26% | [5]; [7] -12% | [5]; [8] 50% | [6]; [7] 17%

COC(=O)CS(=O)(=O)CCS(=O)(=O)CC(=O)OC
inactive: [1]; [7] -4% | [1]; [8] 3% | [1]; at 50.0 µM -0.4% | [2]; [7] -2% | [2]; [8] 8% | [2]; at 50.0 µM 11.9% | [3]; [7] -1% | [3]; [8] 14% | [3]; at 50.0 µM 4.65% | [4]; [7] -1% | [4]; [8] 1% | [4]; at 50.0 µM -1.25% | [5]; [7] -1% | [5]; [8] 15% | [5]; at 50.0 µM 60.1% | [6]; [7] -3% | [6]; [8] 11% | [6]; at 50.0 µM 20.4%
